Hits are enriched below; roughly 7.6% of the tested compounds scored in any of these assays.
KB-3-1 cytotox: KB-3-1 parental cell cytotoxicity | KB-3-1 viability, CellTiter-Glo ATP luminescence, 72 h | Potency, µM (highest dose often 46.1 µM), most hits filed as cytotoxic | hit rate 1.4% among 400,000 | AID 1347075; note: nearly all actives have a fitted effect of over 60% in size
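Parental KB-3-1 viability, qHTS format: 72 h compound exposure, 37 °C; CellTiter-Glo; media-only wells and DMSO plates as controls; concentration-effect fits on corrected data.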
MCF10A rerep: induces DNA re-replication in MCF 10a normal breast cells; MCF 10A DNA re-replication, Hoechst nuclear intensity, 48 h; Potency, µM (highest dose often 46.1 µM), most hits filed as activators; hit rate 2.9% among 350,000; AID 624296; note: nearly all actives have a fitted effect of over 50% in size
KB-V1 cytotox: KB-V1 MDR subline cytotoxicity | hit rate 3.4% among 400,000 | AID 1347076 | KB-V1 MDR cells viability, CellTiter-Glo, 72 h | Potency, µM (titrated, usually from 46.1 µM), hits mostly cytotoxic; note: nearly all actives have a fitted effect of over 60% in size
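Cytotoxicity toward P-gp-expressing KB-V1 cells was determined as loss of CellTiter-Glo luminescence after 72 h at 37 degrees C. Compounds were tested in quantitative HTS format across a concentration range, with curves fitted to normalized data.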
SW480 rerep: induces DNA re-replication in SW480 colon adenocarcinoma cells | SW480 DNA re-replication, Hoechst DNA content imaging, 48 h | Potency, µM (titrated, usually from 46.1 µM), hits mostly activators | hit rate 1.8% among 340,000 | AID 624297; note: nearly all actives have a fitted effect of over 55% in size
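Per well, 250 cells were exposed to pinned compound for 48 hr. Nuclear DNA was visualised with Hoechst (40 min, 37 C) and total object intensity recorded by fluorescence scanning.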
KCNH2 WT inh: inhibitors of human wildtype KCNH2 potassium channel; U2OS, BacMam KCNH2, thallium flux FluxOr; active compounds read low; Q12809; activity change, % at 1.84 µM; hit rate 0.37% among 340,000; AID 720551;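 active = maximum activity change below -70%; inconclusive = maximum activity change between -70% and -50%; inactive = maximum activity change above -50%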
Target sequence (Q12809 whole entry, looked up): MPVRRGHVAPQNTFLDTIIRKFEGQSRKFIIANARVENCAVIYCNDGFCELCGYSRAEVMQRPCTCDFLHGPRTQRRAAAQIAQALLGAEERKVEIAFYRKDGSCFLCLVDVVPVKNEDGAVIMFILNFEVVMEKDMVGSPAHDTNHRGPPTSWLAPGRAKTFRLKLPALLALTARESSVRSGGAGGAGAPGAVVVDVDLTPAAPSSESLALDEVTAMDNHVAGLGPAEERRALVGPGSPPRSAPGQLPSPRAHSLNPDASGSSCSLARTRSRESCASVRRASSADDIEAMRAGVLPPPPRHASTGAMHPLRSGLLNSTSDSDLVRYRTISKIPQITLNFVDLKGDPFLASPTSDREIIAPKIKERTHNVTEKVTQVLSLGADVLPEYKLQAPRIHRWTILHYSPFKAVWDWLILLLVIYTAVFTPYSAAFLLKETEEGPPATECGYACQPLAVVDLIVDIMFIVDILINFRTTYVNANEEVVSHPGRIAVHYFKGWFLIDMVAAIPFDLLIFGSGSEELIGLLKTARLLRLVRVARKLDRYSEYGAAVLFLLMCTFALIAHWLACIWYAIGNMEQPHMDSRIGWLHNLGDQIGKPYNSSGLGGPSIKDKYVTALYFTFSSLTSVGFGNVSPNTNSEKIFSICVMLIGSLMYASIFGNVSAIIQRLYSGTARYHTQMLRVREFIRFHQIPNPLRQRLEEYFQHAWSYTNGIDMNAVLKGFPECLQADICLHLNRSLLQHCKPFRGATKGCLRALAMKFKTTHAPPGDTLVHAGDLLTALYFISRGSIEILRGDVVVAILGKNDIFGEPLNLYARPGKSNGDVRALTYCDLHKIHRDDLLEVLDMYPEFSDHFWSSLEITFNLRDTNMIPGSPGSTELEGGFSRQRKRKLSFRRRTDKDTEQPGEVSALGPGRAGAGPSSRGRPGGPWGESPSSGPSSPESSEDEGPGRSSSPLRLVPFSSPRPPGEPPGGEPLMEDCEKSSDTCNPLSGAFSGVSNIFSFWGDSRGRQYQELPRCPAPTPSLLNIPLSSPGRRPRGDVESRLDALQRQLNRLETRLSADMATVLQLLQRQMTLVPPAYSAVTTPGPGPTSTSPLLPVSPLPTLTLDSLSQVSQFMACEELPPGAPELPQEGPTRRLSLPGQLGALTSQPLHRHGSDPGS
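U2OS cells transduced with wild-type KCNH2 virus are loaded with FluxOr dye for 45 min, and thallium flux is measured in kinetic reads before and after stimulation buffer. Rate constants are normalized to DMSO controls.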
KCNH2 3.1 inh: inhibitors of human KCNH2 3.1 potassium channel isoform. activity change, % (tested at about 1.8 µM). U2OS KCNH2 3.1, thallium flux FluxOr; active compounds read low. hit rate 0.95% among 340,000;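 active = maximum activity change below -70%; inconclusive = maximum activity change from -70% to -50%; inactive = maximum activity change above -50%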;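 note: thallium influx rate constant from kinetic fluorescence after stimulation buffer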
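Thallium flux via FluxOr fluorescence (Red40 quencher, 45 min loading) in U2OS cells virally expressing the KCNH2 3.1 isoform (1.77 x 10^8 /mL virus, overnight at 37 C). Rate constants from 2-min kinetic reads post-stimulation, normalised to positive and negative controls.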
Numbers stand for hits; i = inactive; ? = inconclusive; nt = no result given; ! = repeats disagree. Unless noted, calls come from the whole dose curve; as a rule, active = well fitted curve in the direction sought with a large enough effect; inconclusive = small, poorly fitted or top-dose-only effect, or another doubt; inactive = no such curve, though single readings can be large; an effect the other way counts as inactive or inconclusive.

SMILES	KB-3-1 cytotox	MCF10A rerep	KB-V1 cytotox	SW480 rerep	KCNH2 WT inh	KCNH2 3.1 inh
O=C(Nc1ccccc1)C1=C[C@H](c2ccc(C(F)(F)F)cc2)C[C@H](OCc2ccc(CO)cc2)O1	i	26µM	i	i	i	i
CC(O)c1nc2ccccc2n1Cc1ccccc1 (stereo unspecified)	i	i	i	i	i	i
Clc1ccc(-c2csc3ncnc(N4CCc5ccccc5C4)c23)cc1	i	?	16µM	i	i	i
COc1ccc(OC)c(/C=C/c2ccccc2)c1	?	nt	i	nt	nt	nt
CN(C)CCCNc1ccc(-c2cc(Nc3cccc(Cl)c3)ncn2)cn1	i	21µM	i	?	i	i
CCOc1ccc(NC(=O)c2sc3nc(N4CCOCC4)c4c(c3c2N)CC(C)(C)OC4)cc1	7.3µM	i	i	i	i	i
CSc1nnc(NC(=O)c2nc(S(=O)(=O)Cc3cccc(C)c3)ncc2Cl)s1	16µM	2.1µM	?	i	i	i
O=C(CCCN1C(=O)/C(=C/c2ccccc2OC(F)F)SC1=S)Nc1cccnc1	?	23µM	?	?	i	i
O=C(C1=NOC2(C1)C(=O)N(Cc1ccccc1)c1ccccc12)N1CCOCC1 (stereo unspecified)	i	nt	i	nt	nt	nt
CCOc1ccc(C(=O)Nc2cc(-c3nc4ccccc4[nH]3)ccc2Cl)cc1[N+](=O)[O-]	i	?	?	?	i	-70
COc1ccc(C(=O)Cn2nc(CNc3ccc(Br)cc3)[n+]3c2CCCCC3)cc1	20.6µM	?	i	i	i	i
COc1cccc(CNc2nc(Cl)nc3nc[nH]c23)c1	i	nt	i	nt	nt	nt
Nc1cccnc1S(=O)(=O)c1ccccc1	i	i	?	i	i	i
c1ccc(-c2nn3c(Cn4nnc5ccccc54)nnc3s2)nc1	i	i	18µM	i	i	i
CCN(CC)c1cc(C)c2cc(NC(=O)c3cc(OC)cc(OC)c3)ccc2n1	i	nt	i	nt	nt	nt
COc1ccc(NC(=O)CCc2ccccc2)cc1S(=O)(=O)N1CCOCC1	i	i	i	i	i	i
O=S(=O)(O)c1cccc2cccc(Nc3ccccc3)c12	i	20.6µM	i	16.4µM	i	i
COc1cc2nc(NCCCN3CCN(C)CC3)n3nc(-c4ccccc4)nc3c2cc1OC	?	13µM	?	?	i	i
O=C1NC(=Nc2ccccc2)S/C1=C\c1cccnc1	i	i	i	?	i	i
O=C1CCC[C@@H]2C[C@@]3(C[C@@H]4CCN1[C@H]24)Nc1ccccc1NC3=NC1CCCCC1	i	nt	i	nt	nt	nt
Cc1c(C)n(Cc2ccccc2)c2ccc(C(=O)OCCCN(C)C)cc12	?	20.6µM	?	?	i	i
CCOC(=O)C(CCSC)Nc1nc(Cl)nc(Nc2ccc(Cl)cc2)n1 (stereo unspecified)	i	i	i	i	i	i
C=CCNC(=S)NNC(=O)c1ccc(OCC)cc1	i	i	i	?	i	i
COc1cccc(C2CC(=O)Nc3cc(C)c(C)cc32)c1 (stereo unspecified)	?	nt	21µM	nt	i	i
Cc1nn(C)cc1/C=N/NC(=S)Nc1ccccc1	i	i	?	1.6µM	i	i
SMILES	KB-3-1 cytotox	MCF10A rerep	KB-V1 cytotox	SW480 rerep	KCNH2 WT inh	KCNH2 3.1 inh
Cc1ccccc1NS(=O)(=O)c1ccc(N2CCCC2=O)cc1	5.17µM	11.6µM	2.59µM	3.66µM	i	i
O=C(c1cccs1)N1CCN(C(=O)c2cccs2)C1=S	15µM	5.8µM	2.9µM	16µM	i	i
COc1ccccc1CNC(=O)Cc1csc(NC(=O)Nc2ccccc2OC)n1	i	?	?	i	i	i
Clc1ccccc1N=C1NN=C(c2cccs2)CS1	i	i	?	i	i	i
CC/C(=N/NC(=O)c1ccc(Br)cc1)c1ccc(OCCN2CCOCC2)cc1	i	i	i	?	i	i
Cn1cc(C(=O)N/N=C/C(Br)=C\c2ccccc2)ccc1=O	i	?	i	18.4µM	i	i
COc1cc(C(=O)Nc2sc3c(c2C#N)CCN(C(C)=O)C3)cc(OC)c1OC	?	i	i	i	i	i
Cc1ccc(NC(=O)COc2ccccc2C(=O)Nc2ccccc2)cc1	i	nt	i	nt	nt	nt
COc1ccc(-c2noc(-c3ccc4c(c3)OCO4)n2)cc1	i	i	i	i	i	i
O=c1[nH]cnc2c1ccn2C1OC(CO)C(O)C1O (stereo unspecified)	14.6µM	2.06µM	16.4µM	i	i	i
c1ccc(-c2ccc(-c3nc(-c4ccccn4)no3)cc2)cc1	13µM	i	8.2µM	i	i	i
COc1ccc(CNC(=O)c2cc3c(=O)n4cccc(C)c4nc3n(CC3CCCO3)c2=N)cc1 (stereo unspecified)	i	8.2µM	i	4.1µM	i	i
O=C(CS(=O)(=O)c1cccc2nsnc12)N1CCN(c2ccccc2F)CC1	i	nt	i	nt	nt	nt
C/C(=C\c1ccc2c(c1)OCO2)C(=O)c1c(C)cc(C)[nH]c1=O	i	i	i	i	i	i
N#C/C(=C\c1cn(-c2ccccc2)nc1-c1cc2ccccc2o1)c1nc2ccccc2[nH]1	i	?	?	2.9µM	i	i
O=C(N/N=C/c1ccc([N+](=O)[O-])o1)C(O)c1ccccc1 (stereo unspecified)	?	12µM	i	?	i	i
O=[N+]([O-])c1ccc(CS(=O)c2ccccc2)cc1 (stereo unspecified)	i	i	?	i	i	nt
CCOc1ccccc1C(=O)NCc1ccc2c(c1)CCN2C(=O)c1ccccc1	i	nt	i	nt	nt	nt
